Assay outcomes (PubChem BioAssay)
Hits are enriched below; roughly 4.8% of the tested compounds scored in any of these assays.
ssDAF12 agonist = S. stercoralis DAF-12 nuclear receptor activators, primary screen, cell-based, luminescence, HEK293, GRIP1 co-expression, lit1-tk-luc | activation, % at 6.8 µM | 370,000 compounds, 1% hits | HEK293 ssDAF-12/GRIP1 lit1-tk-luc reporter; % of 3 µM dafachronic acid response | AID 652126, 2013;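 active = activation above the mean over all tested compounds plus 3 SD, cut at about 0.9% in these data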;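 also: 0% = DMSO-only wells and 100% = 3 µM delta7-dafachronic acid wells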
DAX1 inh-1 = DAX1 (NR0B1) inhibitors on StAR promoter, primary screen, cell-based, luminescence, SF-1 (NR5A1), full-length DAX-1. HEK293T StAR-luciferase reporter, SF-1/DAX-1 repression relief. inhibition, % at 6.8 µM. 370,000 compounds, 1.1% hits;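 active = inhibition above the mean over all tested compounds plus 3 SD, cut at about 3.6% in these data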;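 also: 0% = DAX-1 cells with DMSO and 100% = cells lacking DAX-1 with DMSO; higher inhibition means more luminescence from relief of DAX-1 repression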
hcDAF-12 act = H. contortus DAF-12 nuclear receptor activators, primary screen, cell-based, luminescence, HEK293, lit1-tk-luc reporter. AID 652067, 2013. HEK293 hcDAF-12 lit1-tk-luc reporter; 0% DMSO, 100% Δ7-dafachronic acid. activation, % at 6.8 µM. 370,000 compounds, 1.4% hits;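 active = activation above the mean of all tested compounds plus 3 SD, cut at about 5.5% in these data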;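 also: 100% = response to 3 µM Δ7-dafachronic acid high control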
DAX1 inh-2 = DAX1 (NR0B1) inhibitors, primary screen, cell-based, HEK293, Gal4-DAX1, luciferase luminescence; HEK293 Gal4-DAX1 luciferase reporter; inhibition, % at 6.75 µM; 340,000 compounds, 0.99% hits;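 active = inhibition above the mean over all tested compounds plus 3 SD, cut at about 4.2% in these data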;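 also: 0% = DAX1-transfected cells with DMSO and 100% = empty-vector control cells with DMSO; inhibition shows as a rise in luminescence from relieved DAX1 repression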
hgDAF12 agonist = H. glycines DAF-12 receptor agonists, primary screen, cell-based, luminescence, HEK293, GAL4 fusion, UAS-luciferase; Nuclear hormone receptor DAF-12 (Heterodera glycines), GAL4 fusion; HEK293 GAL4-hgDAF12 UAS-luciferase reporter, agonist luminescence; normalized to butyrate control; activation, % at 6.8 µM; 370,000 compounds, 1.8% hits; AID 687014, 2013;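 active = activation above a cutoff set at the mean of all screened compounds plus 3 SD, cut at about 10% in these data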;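 also: 0% = DMSO wells and 100% = sodium butyrate wells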
SMARCA2 activ = SMARCA2 (BRM) function activators, primary screen, cell-based, luminescence, high throughput; MG213 cells, MMTV-luciferase reporter, dexamethasone, overnight; activation, % at 9.1 µM; 370,000 compounds, 1% hits; AID 652017, 2013; in the data active = activation above about 7.8%;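 also: 0% = vehicle wells and 100% = reference activator wells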
hgDAF12 conf = H. glycines DAF-12 receptor agonists, confirmation, cell-based, luminescence, HEK293, GAL4-LBD fusion; HEK293 GAL4-hgDAF12 luciferase reporter, agonist mode; percent of butyrate response; activation, % at 6.8 µM; 3,300 compounds, 80% hits; AID 743050, 2013; shares compounds with hgDAF12 agonist;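 active = mean activation over triplicate wells above the hit cutoff derived from the earlier primary screen, cut at about 11% in these data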;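 also: 0% = DMSO low control and 100% = 2 mM sodium butyrate high control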
LXR ag 2 = LXR agonists, Gal4 luciferase reporter, confirmation, counter-screen for hgDAF-12 agonist project, cell-based, luminescence, HEK293, H. glycines campaign. 3,300 tested, under 10 active. shares compounds with hgDAF12 agonist. AID 743051, 2013. 24 h. activation, % at 6.8 µM;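 active = mean activation of the triplicate above a set limit carried over from the primary screen, none filed active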
Target sequence (P55055 whole entry, looked up, the tested form may be a part): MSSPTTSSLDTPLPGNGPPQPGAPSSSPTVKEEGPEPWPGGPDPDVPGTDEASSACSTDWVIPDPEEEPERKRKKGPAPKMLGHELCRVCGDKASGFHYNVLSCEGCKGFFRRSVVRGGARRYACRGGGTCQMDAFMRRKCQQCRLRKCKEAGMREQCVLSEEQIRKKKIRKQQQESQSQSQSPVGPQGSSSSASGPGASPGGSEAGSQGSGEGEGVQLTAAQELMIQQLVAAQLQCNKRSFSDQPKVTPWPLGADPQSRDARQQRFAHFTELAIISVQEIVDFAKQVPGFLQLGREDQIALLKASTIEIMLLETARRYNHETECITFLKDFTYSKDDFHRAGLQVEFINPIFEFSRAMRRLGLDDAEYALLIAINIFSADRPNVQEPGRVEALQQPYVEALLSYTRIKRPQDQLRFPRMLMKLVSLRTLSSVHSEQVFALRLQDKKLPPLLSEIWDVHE
* hit, by the source's call.

`CN(C)c1ccc(/C=N/N=C/c2ccccc2O)cc1` gave ssDAF12 agonist 1.9*, DAX1 inh-1 2.7, hcDAF-12 act 3.7, DAX1 inh-2 3.7, hgDAF12 agonist 15.6*, SMARCA2 activ 5.7, hgDAF12 conf 6.0 and LXR ag 2 1.0.
Cc1ccc(N(CC(=O)NCCc2ccccc2)C(=O)c2csnn2)cc1 was read as ssDAF12 agonist -1.2, DAX1 inh-1 -0.4, hcDAF-12 act 0.0, DAX1 inh-2 -0.9, hgDAF12 agonist 3.5 and SMARCA2 activ -1.8.
For COc1ccccc1CC(=O)NC1CCCCCC1 the results were ssDAF12 agonist -2.0, DAX1 inh-1 -0.1, hcDAF-12 act -1.2, DAX1 inh-2 0.2, hgDAF12 agonist 13.2*, SMARCA2 activ -2.6, hgDAF12 conf 1.1 and LXR ag 2 0.0.
Screening Fc1ccc(/C=C/c2nnc(-c3cccs3)o2)cc1 returned ssDAF12 agonist 0.3, DAX1 inh-1 3.7*, hcDAF-12 act 3.7, DAX1 inh-2 1.9, hgDAF12 agonist 15.3*, SMARCA2 activ 6.8, hgDAF12 conf 12.0* and LXR ag 2 0.6.
For Cc1ccc(CC2CC(=O)N(CCc3ccc4c(c3)OCO4)C2=O)cc1 (stereo not given) the results were ssDAF12 agonist -1.2, DAX1 inh-1 -0.5, hcDAF-12 act -0.8, DAX1 inh-2 -0.6, hgDAF12 agonist -1.9 and SMARCA2 activ 2.6.
For Cc1nn(Cc2ccccc2Cl)c(Cl)c1C(=O)NCCc1ccccc1 the results were ssDAF12 agonist -0.2, DAX1 inh-1 4.0*, hcDAF-12 act 2.6, DAX1 inh-2 2.9, hgDAF12 agonist 16.9*, SMARCA2 activ 7.3, hgDAF12 conf 15.1* and LXR ag 2 0.7.
For O=C(Nc1ccc2c(c1)OCCO2)c1ccc(Cl)cc1 the results were ssDAF12 agonist 0.6, DAX1 inh-1 1.5, hcDAF-12 act 4.8, DAX1 inh-2 1.7, hgDAF12 agonist 15.3*, SMARCA2 activ 5.5, hgDAF12 conf 14.8* and LXR ag 2 0.9.
Screening CC(=O)N1CN(C2CC(C)(C)NC(C)(C)C2)Cc2c1sc1c2CCCC1 returned ssDAF12 agonist -0.1, DAX1 inh-1 0.1, hcDAF-12 act 1.2, DAX1 inh-2 0.5, hgDAF12 agonist 1.2 and SMARCA2 activ 0.1.
Screening O=C(NCCN1CCCCCC1)c1ccc(CS(=O)(=O)c2ccc(Br)cc2)o1 returned DAX1 inh-2 0.7.
Cc1cc(C(=O)Cn2ncc(Cl)c(Cl)c2=O)c(C)n1CC(F)(F)F was read as ssDAF12 agonist -1.2, DAX1 inh-1 0.8, hcDAF-12 act -0.6, DAX1 inh-2 -0.2, hgDAF12 agonist -2.1 and SMARCA2 activ -11.7.
For N#Cc1ccc(C(=O)Nc2nc3ccccc3[nH]2)cc1 the results were ssDAF12 agonist 0.3, DAX1 inh-1 2.1, hcDAF-12 act 2.3, DAX1 inh-2 0.1, hgDAF12 agonist 16.0*, SMARCA2 activ 6.4, hgDAF12 conf 11.3* and LXR ag 2 0.7.
COCCNC(=O)c1cc(-c2cccs2)on1 was read as ssDAF12 agonist -0.1, DAX1 inh-1 1.2, hcDAF-12 act 1.5, DAX1 inh-2 3.9, hgDAF12 agonist 37.0*, SMARCA2 activ 1.2, hgDAF12 conf 28.1* and LXR ag 2 0.4.
NC(=O)CC1C(=O)N(c2ccccc2)C(=S)N1NC(=O)c1ccc(Br)cc1 (stereo not given) was read as ssDAF12 agonist -0.9, DAX1 inh-1 1.0, hcDAF-12 act -0.3, DAX1 inh-2 0.5, hgDAF12 agonist 8.9 and SMARCA2 activ 7.4.
C/C(CCc1ccc2c(c1)OCO2)=N\NC(=O)c1ccccc1Cl was read as ssDAF12 agonist -1.2, DAX1 inh-1 1.1, hcDAF-12 act 2.7, DAX1 inh-2 1.5, hgDAF12 agonist 1.6 and SMARCA2 activ 1.3.
For COc1ccccc1Cc1c(-c2cccc(Cl)c2)nc2ccc(C)cn12 the results were ssDAF12 agonist -0.4, DAX1 inh-1 2.9, hcDAF-12 act 2.3, hgDAF12 agonist 14.9*, SMARCA2 activ 2.7, hgDAF12 conf 4.5 and LXR ag 2 0.2.
For O=C(N/N=C/c1cccs1)c1ccc2c(c1)OCO2 the results were ssDAF12 agonist 1.9*, DAX1 inh-1 3.8*, hcDAF-12 act 6.3*, DAX1 inh-2 0.9, hgDAF12 agonist 13.9*, SMARCA2 activ 1.7, hgDAF12 conf 13.0* and LXR ag 2 0.9.
For C#CC1(O)CCC2C3CCC4=C(CCC(=O)C4)C3CCC21C (stereo not given) the results were ssDAF12 agonist -1.0, DAX1 inh-1 -1.3, hcDAF-12 act -0.8, DAX1 inh-2 0.3, hgDAF12 agonist -0.1 and SMARCA2 activ 3.7.
O=C(N/N=C/c1cccc([N+](=O)[O-])c1)c1ccc2c(c1)OCCO2 was read as ssDAF12 agonist -0.1, DAX1 inh-1 2.1, hcDAF-12 act 2.6, DAX1 inh-2 0.9, hgDAF12 agonist 15.5*, SMARCA2 activ 4.6, hgDAF12 conf 12.3* and LXR ag 2 0.7.
Screening O=C(N/N=C/C1CC=CCC1)c1ccc(Cl)cc1O (stereo not given) returned ssDAF12 agonist 1.1*, DAX1 inh-1 0.8, hcDAF-12 act 3.8, DAX1 inh-2 -1.4, hgDAF12 agonist 16.0*, SMARCA2 activ 1.9, hgDAF12 conf 0.2 and LXR ag 2 0.0.
CCOC(=O)c1sc2nc(-c3cccnc3)ccc2c1N was read as ssDAF12 agonist -0.1, DAX1 inh-1 3.2, hcDAF-12 act 4.9, DAX1 inh-2 1.4, hgDAF12 agonist 21.6*, SMARCA2 activ 1.4, hgDAF12 conf 17.2* and LXR ag 2 1.2.
For O=C(Nc1ccc2c(c1)OCO2)c1cccc(F)c1 the results were ssDAF12 agonist -0.1, DAX1 inh-1 1.2, hcDAF-12 act 0.8, DAX1 inh-2 1.9, hgDAF12 agonist 9.7 and SMARCA2 activ 2.5.
For CC[C@H](C)[C@H](NC(N)=O)C(=O)Nc1ccc(NC(C)=O)cc1 the results were ssDAF12 agonist -1.4, DAX1 inh-1 0.2, hcDAF-12 act -0.3, DAX1 inh-2 1.1, hgDAF12 agonist 1.0 and SMARCA2 activ 0.7.
